Common to all, as to experiment: BK channel mutant inhibitors and activators – cell-based, U2OS BacMam, thallium flux, beta subunits, selectivity assay, profiling panel (AID 1259406);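 note: initial slope of Thallos dye fluorescence rise after thallium is added; log ratio against the mean of 0.3% DMSO vehicle wells on the same plate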
The subject of one assay is F380Y. The settings on record: U2OS BacMam BK variants, at 30 µM.
The next assay deals with F380Y/beta1. As to conditions: U2OS BacMam BK variants, at 30 µM.
In the next assay the test system is F380Y/beta2Delta. The settings on record: U2OS BacMam BK variants, at 30 µM.
For another assay, the system named is F380Y/beta4. As to conditions: U2OS BacMam BK variants, at 30 µM.
Assay [1] concerns the target Calcium-activated potassium channel subunit alpha-1 (Homo sapiens) + Leucine-rich repeat-containing protein 26 (Homo sapiens) (UniProt Q12791+Q2I0M4). As to conditions: U2OS BacMam BK variants, F380Y/Slo1WT/gamma1, at 30 µM.
A further assay concerns R275C. As to conditions: U2OS BacMam BK variants, at 30 µM.
Another assay concerns R275C/beta1. As to conditions: U2OS BacMam BK variants, at 30 µM.
For another assay, the system named is R275C/beta2Delta. As to conditions: U2OS BacMam BK variants, at 30 µM.
Another assay has as its system R275C/beta4. The settings on record: U2OS BacMam BK variants, at 30 µM.
In the next assay the test system is R275C/Slo1WT/beta2. The settings on record: U2OS BacMam BK variants, at 30 µM.

Unmarked numbers belong to inactive results. Active and inactive are the calls of the source.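 Rule for the calls: active = thallium flux through the channel raised or lowered by more than 3 SD from vehicle-only wells, actives on both sides; inactive = the rest.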

Chain of Calcium-activated potassium channel subunit alpha-1 (Homo sapiens) + Leucine-rich repeat-containing protein 26 (Homo sapiens) (Q2I0M4 whole entry, looked up, one chain of several): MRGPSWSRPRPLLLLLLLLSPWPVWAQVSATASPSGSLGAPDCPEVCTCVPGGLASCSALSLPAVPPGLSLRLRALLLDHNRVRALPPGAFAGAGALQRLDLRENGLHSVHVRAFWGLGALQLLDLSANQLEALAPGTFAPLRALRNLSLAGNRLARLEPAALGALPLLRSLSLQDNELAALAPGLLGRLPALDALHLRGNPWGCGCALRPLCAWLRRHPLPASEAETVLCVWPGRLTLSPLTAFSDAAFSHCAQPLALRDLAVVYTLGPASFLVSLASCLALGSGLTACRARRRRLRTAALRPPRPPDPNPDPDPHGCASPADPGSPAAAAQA

On to `Clc1cc(Cl)c(NN=Cc2cc(C#Cc3ccccc3)cs2)c(Cl)c1`, for which the log fold change Tl+ flux in the assay with F380Y is -0.0491; in the assay on F380Y/beta1, 0.00923; in the assay on F380Y/beta2Delta it was -0.0555; with F380Y/beta4 it was 0.0192; in [1], -0.0342; with R275C, -0.012. For the same compound, the log fold change Tl+ flux with R275C/beta1 was 0.00694; with R275C/beta2Delta, -0.0137; with R275C/beta4, 0.0367; in the assay on R275C/Slo1WT/beta2, 0.0344.
On to `CCOC(=O)CCSC1=NC(c2cccs2)C(C(=O)OCC)=C(C)N1` (stereo not given), for which the log fold change Tl+ flux in the assay with F380Y was -0.00248; in the assay with F380Y/beta1, -0.0154; in the assay on F380Y/beta2Delta it was -0.0693; in the assay with F380Y/beta4 it was -0.0516; in [1], -0.0633; with R275C, -0.0523. Moreover, the log fold change Tl+ flux in the assay on R275C/beta1 is -0.0288; in the assay on R275C/beta2Delta it was -0.0824; in the assay on R275C/beta4, -0.0154; in the assay with R275C/Slo1WT/beta2, -0.0325.
For the compound `COc1ccc(CNCc2cc(OC)c(OC)c(OC)c2)cc1`, the log fold change Tl+ flux in the assay with F380Y was -0.0783; in the assay on F380Y/beta1, 0.0429; with F380Y/beta2Delta, -0.0785; in the assay on F380Y/beta4, -0.1 (active); in assay [1], -0.099; in the assay on R275C it was -0.0423. The log fold change Tl+ flux in the assay with R275C/beta1 was 0.0356; in the assay with R275C/beta2Delta it was -0.0892 (active); in the assay on R275C/beta4, -0.0177; in the assay on R275C/Slo1WT/beta2 it was -0.102 (active).
On to `Cc1ccc(-c2nc(N=CNOC(=O)c3ccc([N+](=O)[O-])cc3)sc2C)cc1Cl`, for which the log fold change Tl+ flux is 0.0323 with F380Y; 0.126 (active) with F380Y/beta1; 0.0425 in the assay with F380Y/beta2Delta; 0.147 (active) with F380Y/beta4; 0.102 in [1]; 0.00635 in the assay on R275C. Besides, the log fold change Tl+ flux is 0.0986 in the assay on R275C/beta1, 0.13 (active) in the assay on R275C/beta2Delta, 0.142 (active) with R275C/beta4 and 0.0243 in the assay on R275C/Slo1WT/beta2.
For the compound `COCc1cc(=O)[nH]c(SCC(=O)c2ccc(-c3ccccc3)cc2)n1`, the log fold change Tl+ flux in the assay on F380Y was 0.0542; in the assay on F380Y/beta1, 0.0105; with F380Y/beta2Delta, 0.0138; with F380Y/beta4, -0.000638; in assay [1], 0.0335; in the assay on R275C, 0.0131. In addition, the log fold change Tl+ flux with R275C/beta1 is -0.0427; in the assay with R275C/beta2Delta, 0.032; with R275C/beta4, 0.0252; with R275C/Slo1WT/beta2, -0.000518.
Regarding `CCOC(=O)NN=C(C)C(C)=NNC(=O)OCC`, the log fold change Tl+ flux was -0.0316 with F380Y; -0.0656 in the assay with F380Y/beta1; -0.0255 in the assay with F380Y/beta2Delta; -0.0305 in the assay with F380Y/beta4; -0.00664 in [1]; -0.0333 with R275C. For the same compound, the log fold change Tl+ flux in the assay on R275C/beta1 is -0.0653; in the assay on R275C/beta2Delta, -0.00622; with R275C/beta4 it was -0.0094; in the assay on R275C/Slo1WT/beta2, 0.0167.
As for `Cc1cc(-c2nn(C)c(=O)c3ccccc23)cc(C)c1O`, the log fold change Tl+ flux was 0.00104 with F380Y; 0.0146 with F380Y/beta1; 0.00813 with F380Y/beta2Delta; -0.0513 with F380Y/beta4; -0.0365 in assay [1]; 0.0132 with R275C. Further, the log fold change Tl+ flux in the assay with R275C/beta1 was 0.0233; in the assay on R275C/beta2Delta, -0.0115; in the assay on R275C/beta4, 0.0138; in the assay with R275C/Slo1WT/beta2 it was -0.0205.
In the case of `COC(=O)c1c(S(=O)(=O)N2CCOCC2)c(C)n(C)c1C`, the log fold change Tl+ flux in the assay on F380Y was 0.000226; with F380Y/beta1, 0.0187; in the assay on F380Y/beta2Delta it was -0.00469; in the assay with F380Y/beta4, 0.00738; in [1] it was 0.0534; in the assay with R275C it was -0.00135. For the same compound, the log fold change Tl+ flux with R275C/beta1 is 0.0384; with R275C/beta2Delta, 0.108 (active); with R275C/beta4 it was 0.0019; in the assay on R275C/Slo1WT/beta2, -0.000777.
Turning to `C#CC1(NC(=O)c2ccc(-c3ccc(CC)cc3)cc2)CCCCC1`, the log fold change Tl+ flux in the assay with F380Y is 0.0109; in the assay on F380Y/beta1, 0.0082; with F380Y/beta2Delta, 0.0141; in the assay on F380Y/beta4 it was 0.0366; in assay [1] it was 0.047; in the assay with R275C, 0.0116. Further, the log fold change Tl+ flux was -0.0162 with R275C/beta1, -0.00151 in the assay on R275C/beta2Delta, 0.0306 in the assay with R275C/beta4 and -0.00603 with R275C/Slo1WT/beta2.
For the compound `COc1cc(C(=O)Nc2ccccc2C(=O)NCCc2ccccn2)cc(OC)c1OC`, the log fold change Tl+ flux with F380Y was 7.8e-05; in the assay with F380Y/beta1, 0.0128; with F380Y/beta2Delta it was 0.0219; in the assay on F380Y/beta4, 0.0635; in assay [1] it was 0.037; in the assay with R275C, 0.0306. For the same compound, the log fold change Tl+ flux with R275C/beta1 is 0.0367; with R275C/beta2Delta it was 0.0116; with R275C/beta4, -0.0253; in the assay with R275C/Slo1WT/beta2, 0.0509.
For the compound `CC(C)(C)NC(=O)NCCO`, the log fold change Tl+ flux in the assay on F380Y was 0.0116; in the assay with F380Y/beta1, -0.0332; in the assay with F380Y/beta2Delta, 0.0577; in the assay with F380Y/beta4 it was -0.013; in [1], -0.0499; with R275C, -0.02. In addition, the log fold change Tl+ flux with R275C/beta1 is 0.0132; with R275C/beta2Delta it was -0.014; in the assay on R275C/beta4 it was 0.00214; in the assay with R275C/Slo1WT/beta2 it was -0.03.
Consider `Cc1cc2nccc(-c3cccnc3)n2n1`, for which the log fold change Tl+ flux is -0.0198 in the assay with F380Y; -0.0232 in the assay with F380Y/beta1; 0.0219 in the assay on F380Y/beta2Delta; -0.0149 in the assay on F380Y/beta4; -0.0534 in assay [1]; 0.00294 in the assay on R275C. The log fold change Tl+ flux in the assay with R275C/beta1 was -0.00487; with R275C/beta2Delta, -0.00124; in the assay on R275C/beta4, 0.00702; in the assay on R275C/Slo1WT/beta2, -0.00651.
For the compound `Cc1[nH]n(-c2c(Cl)cc(C(F)(F)F)cc2Cl)c(=O)c1N=Nc1ccccc1`, the log fold change Tl+ flux in the assay on F380Y was 0.0138; with F380Y/beta1, 0.00301; in the assay with F380Y/beta2Delta, 0.00886; in the assay on F380Y/beta4 it was 0.0101; in [1], -0.0146; with R275C, -0.0246. For the same compound, the log fold change Tl+ flux in the assay on R275C/beta1 was 0.00755; in the assay on R275C/beta2Delta it was 0.0171; in the assay with R275C/beta4, -0.0209; with R275C/Slo1WT/beta2, -0.029.
`CCc1nc2ccccc2nc1N1CCN(S(=O)(=O)c2ccc(Cl)cc2)CC1`: the log fold change Tl+ flux in the assay with F380Y is -0.00553; with F380Y/beta1, -0.0118; in the assay on F380Y/beta2Delta, -0.00426; in the assay with F380Y/beta4, -0.00719; in [1], -1.3e-05; in the assay on R275C, 0.0269. Further, the log fold change Tl+ flux is 0.0201 with R275C/beta1, -0.0214 in the assay on R275C/beta2Delta, 0.00696 in the assay on R275C/beta4 and -0.0158 in the assay on R275C/Slo1WT/beta2.

For the origin of these results see PubChem BioAssay.
